Test [1] can be described thus: Quantitative High-Throughput drug screen in 47 multiple myeloma cell lines against the NCATS MIPE library collection: LP1_DSMZ cell viability assay (AID 1918982). Also: nearly all actives have a fitted effect of over 35% in size. The procedure, abridged:
(§1)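 Inhibition of viability over 48 h was scored by ATP content (CellTiter-Glo) in 500-cell wells. Zero and full viability were defined by media-only and DMSO-only wells.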

The nature of test [2]: Quantitative High-Throughput drug screen in 47 multiple myeloma cell lines against the NCATS MIPE library collection: KMS28PE_JCRB cell viability assay (AID 1918983). Also: nearly all actives have a fitted effect of over 35% in size. The procedure, abridged:
as §1

Test [3] is described as follows: Quantitative High-Throughput drug screen in 47 multiple myeloma cell lines against the NCATS MIPE library collection: L363_DSMZ cell viability assay (AID 1918984). Also: nearly all actives have a fitted effect of over 40% in size. Summed up:
as §1

A short description of test [4]: Quantitative High-Throughput drug screen in 47 multiple myeloma cell lines against the NCATS MIPE library collection: KMS34_JCRB cell viability assay (AID 1918985). Also: nearly all actives have a fitted effect of over 40% in size. The procedure, abridged:
as §1

Test [5] in a line: Quantitative High-Throughput drug screen in 47 multiple myeloma cell lines against the NCATS MIPE library collection: OCIMY7_PLB cell viability assay (AID 1918987). Also: nearly all actives have a fitted effect of over 65% in size. Summed up:
as §1

The nature of test [6]: Quantitative High-Throughput drug screen in 47 multiple myeloma cell lines against the NCATS MIPE library collection: OCIMY5_PLB cell viability assay (AID 1918988). Also: nearly all actives have a fitted effect of over 65% in size. The procedure, abridged:
as §1

The nature of test [7]: Quantitative High-Throughput drug screen in 47 multiple myeloma cell lines against the NCATS MIPE library collection: OPM1_PLB cell viability assay (AID 1918989). Also: nearly all actives have a fitted effect of over 40% in size. Summed up: as §1
The nature of test [8]: Quantitative High-Throughput drug screen in 47 multiple myeloma cell lines against the NCATS MIPE library collection: SKMM1_PLB cell viability assay (AID 1919863). Also: nearly all actives have a fitted effect of over 35% in size. As to viability: series mostly up to about 46 µM. As to conditions: SKMM1 myeloma viability, CellTiter-Glo ATP, 48 h; viability: active compounds read low. The procedure, abridged:
as §1
(In ATP-based viability assays light output follows the ATP content of the culture.)

A short description of test [9]: Quantitative High-Throughput drug screen in 47 multiple myeloma cell lines against the NCATS MIPE library collection: VP6_DJ cell viability assay (AID 1919867). Also: nearly all actives have a fitted effect of over 40% in size. The procedure, abridged:
as §1

The nature of test [10]: Quantitative High-Throughput drug screen in 47 multiple myeloma cell lines against the NCATS MIPE library collection: UTMC2_PLB cell viability assay (AID 1919868). Also: nearly all actives have a fitted effect of over 55% in size. The procedure, abridged:
as §1

Test [11] is described as follows: Quantitative High-Throughput drug screen in 47 multiple myeloma cell lines against the NCATS MIPE library collection: PE2_PLB cell viability assay (AID 1919869). Also: nearly all actives have a fitted effect of over 35% in size. Summed up:
as §1

Test [12] in a line: Quantitative High-Throughput drug screen in 47 multiple myeloma cell lines against the NCATS MIPE library collection: RPMI8226_ATCC cell viability assay (AID 1919871). Also: nearly all actives have a fitted effect of over 30% in size. Summed up: as §1
Test [13] can be described thus: Quantitative High-Throughput drug screen in 47 multiple myeloma cell lines against the NCATS MIPE library collection: OPM2_DSMZ cell viability assay (AID 1919872). Also: nearly all actives have a fitted effect of over 30% in size. The procedure, abridged:
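Relative luminescence from CellTiter-Glo served as the viability signal, referenced to DMSO-treated (100%) and cell-free medium (0%) controls. Treatment lasted 48 hours at 37C with 500 cells per well.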

The nature of test [14]: Quantitative High-Throughput drug screen in 47 multiple myeloma cell lines against the NCATS MIPE library collection: KMS11_JCRBsus cell viability assay (AID 1919873). Also: nearly all actives have a fitted effect of over 50% in size. The procedure, abridged:
as §1

Test [15] is described as follows: Quantitative High-Throughput drug screen in 47 multiple myeloma cell lines against the NCATS MIPE library collection: KMS28BM_JCRB cell viability assay (AID 1919874). Also: nearly all actives have a fitted effect of over 35% in size. The procedure, abridged: as §1
Test [16] in a line: Quantitative High-Throughput drug screen in 47 multiple myeloma cell lines against the NCATS MIPE library collection: XG6_PLB cell viability assay (AID 1919865). Also: nearly all actives have a fitted effect of over 40% in size. The procedure, abridged: as §1
Test [17] is described as follows: Quantitative High-Throughput drug screen in 47 multiple myeloma cell lines against the NCATS MIPE library collection: XG1_PLB cell viability assay (AID 1919866). Also: nearly all actives have a fitted effect of over 35% in size. The procedure, abridged:
as §1

Test [18] in a line: Quantitative High-Throughput drug screen in 47 multiple myeloma cell lines against the NCATS MIPE library collection: PCM6_Riken cell viability assay (AID 1919870). Also: nearly all actives have a fitted effect of over 30% in size. The procedure, abridged:
as §1

Test [19] is described as follows: Quantitative High-Throughput drug screen in 47 multiple myeloma cell lines against the NCATS MIPE library collection: U266_ATCC cell viability assay (AID 1919864). Also: nearly all actives have a fitted effect of over 35% in size. Summed up:
as §1

Records with an inconclusive call do not appear. Values without a mark were called inactive. The source made the active and inactive calls. Calls follow the shape of the dose curve; as a rule, active = well fitted cell-killing curve with a large enough effect; inconclusive = small, poorly fitted or top-dose-only effect, or effect the other way; inactive = no such curve, though single readings can be large or run the other way.
Potency is read from the fitted curve at half-maximal effect.

For the molecule `COC(=O)Nc1nc2ccc(Sc3ccccc3)cc2[nH]1`, the Potency in test [1] is 2.35 µM (active); in [2] it was 5.26 µM (active); in [3], 469 nM (active); in test [4], 2.96 µM (active); in [5], 209 nM (active); in [6], 1.18 µM (active). The Potency in test [7] is 1.66 µM (active); in test [8], 3.32 µM (active); in test [9], 1.05 µM (active); in test [10], 2.09 µM (active); in [11], 1.18 µM (active); in test [12], 5.26 µM (active). Also, the values for the Potency in [13], in test [14] and in test [15] were 3.32 µM (active), 935 nM (active) and 935 nM (active), respectively.
As for `CC(C)(C#N)c1cc(Cn2cncn2)cc(C(C)(C)C#N)c1`, the Potency result in [1], in [2], in test [3], in test [4], in [6] and in test [7] was “inactive” throughout. Also, the Potency result in test [16], in [17], in test [11], in test [18], in test [12] and in test [13] was “inactive” each time. The Potency result in test [14] and in test [15] was “inactive” each time.
In general, viability refers to a read-out of living cells in per cent, often relative to untreated cells. On to `C[C@@H](NCCCc1cccc(C(F)(F)F)c1)c1cccc2ccccc12`, for which the Potency result in test [1], in [2], in [3], in test [4], in test [6] and in test [16] was “inactive” throughout. Moreover, the Potency entry in test [11], in test [18], in test [13], in test [14] and in [15] was “inactive” in each case. Moreover, in [8], the viability was 110%.
`Nc1nc(F)nc2c1ncn2[C@@H]1O[C@H](CO)[C@@H](O)[C@@H]1O`: the Potency in [1] is 0.59 µM (active); in [2], 0.372 µM (active); in test [3] it was 148 nM (active); in [4] it was 0.296 µM (active); in test [5] it was 118 nM (active); in test [6] it was 0.0743 µM (active). For the same molecule, the Potency is 0.743 µM (active) in test [7]; 0.332 µM (active) in test [8]; 0.296 µM (active) in [19]; 0.209 µM (active) in test [16]; 0.418 µM (active) in test [17]; 0.132 µM (active) in test [9]. Also, the Potency in [10] was 0.235 µM (active); in test [11] it was 0.209 µM (active); in test [12], 0.418 µM (active); in [13] it was 0.833 µM (active); in test [14], 296 nM (active); in test [15] it was 526 nM (active).
For `Nc1nc(N)nc(-c2cc(Cl)ccc2Cl)n1`, the Potency result in [1], in test [2], in test [3], in [4], in test [7] and in test [17] was “inactive” in each case. The Potency result in test [12] and in test [13] was “inactive” in each case. Besides, the viability in test [8] was 131%. The Potency in test [9] was 6.62 µM (active).
On to `O=C(O)c1cc(=O)[nH]c(=O)[nH]1`, for which the Potency entry in [1], in test [3], in test [4], in test [7], in [19] and in test [16] was “inactive” throughout. Further, the Potency entry in [17], in test [9], in test [11], in [18], in [12] and in test [13] was “inactive” throughout. Further, the Potency result in [14] was “inactive”. Further, in test [2], the Potency was 5.9 µM (active). Also, in test [8], the viability is 112%.
With `NS(=O)(=O)c1cc2c(cc1Cl)NC(C(Cl)Cl)NS2(=O)=O` (centres undefined), the Potency entry in [1], in test [2], in [3], in test [4], in test [6] and in test [7] was “inactive” each time. Moreover, the Potency entry in test [16], in [17], in test [9], in test [11], in test [12] and in test [13] was “inactive” in each case. Further, the Potency result in test [14] and in test [15] was “inactive” in each case. Moreover, the viability in test [8] was 112%.
`COc1cc2nc(N3CCCN(C)CC3)nc(NC3CCN(Cc4ccccc4)CC3)c2cc1OC`: the Potency in test [1] is 4.69 µM (active); in test [2], 16.6 µM (active); in test [3], 1660 nM (active); in test [4], 8.33 µM (active); in test [5], 6620 nM (active); in test [6], 11.8 µM (active). In addition, the Potency was 2.35 µM (active) in test [7]; 7.43 µM (active) in test [8]; 2.35 µM (active) in [16]; 2.96 µM (active) in test [17]; 4.69 µM (active) in test [9]; 2.35 µM (active) in test [11]. In addition, the Potency is 3.72 µM (active) in [18]; 9.35 µM (active) in [12]; 7.43 µM (active) in [13]; 4690 nM (active) in test [14]; 10500 nM (active) in test [15].
For the molecule `COc1ccccc1OCC(O)COC(N)=O` (centres undefined), the Potency entry in test [1], in [2], in [3], in test [4], in test [7] and in [16] was “inactive” in each case. In addition, the Potency result in test [17], in test [10], in [11], in test [18], in [12] and in [13] was “inactive” each time. Besides, the viability in test [8] is 136%.
For the molecule `CCOC(=O)c1ccc(OC(=O)CCCCCN=C(N)N)cc1`, the Potency entry in test [1], in test [2], in [3], in test [4], in [7] and in [16] was “inactive” in each case. Also, the Potency entry in test [17], in test [9], in [11], in test [13], in test [14] and in test [15] was “inactive” throughout. Also, in [8], the viability is 127%.
`Cc1nnc(NS(=O)(=O)c2ccc(N)cc2)s1`: the Potency entry in [1] and in test [11] was “inactive” in each case. Also, the Potency was 23.5 µM (active) in test [2]; 1180 nM (active) in [3]; 18.7 µM (active) in [4]; 14.8 µM (active) in [7]; 14.8 µM (active) in test [19]; 1.87 µM (active) in test [16]. For the same molecule, the Potency is 1.32 µM (active) in [17]; 0.187 µM (active) in [9]; 1.18 µM (active) in test [18]; 9350 nM (active) in test [14]; 4180 nM (active) in test [15].
Regarding `Cc1nnc(C(=O)NC(C)(C)c2nc(C(=O)NCc3ccc(F)cc3)c(O)c(=O)n2C)o1`, the Potency result in [1], in test [2], in test [3], in test [4], in [5] and in [7] was “inactive” throughout. The Potency entry in test [16], in test [17], in [9], in test [10], in [11] and in test [12] was “inactive” each time. The Potency result in test [13] and in test [14] was “inactive” throughout. For the same molecule, the viability in test [8] is 152%.
For `CCOCC(O)COc1ccc(NC(=O)CC[S+](C)C)cc1` (centres undefined), the Potency result in test [1], in test [2], in [3], in test [4], in [6] and in [7] was “inactive” in each case. The Potency entry in test [16], in [17], in test [9], in test [10], in [11] and in test [12] was “inactive” throughout. Moreover, the Potency entry in test [15] was “inactive”. Moreover, the viability in [8] is 111%.

These data come from PubChem BioAssay (NCATS).
